Results from PubChem BioAssay (NCATS).
Records with an inconclusive call do not appear. The source made the active and inactive calls. The call rests on the fitted dose curve; in most records, active means well fitted inhibition curve with a large enough effect; inconclusive means small, poorly fitted or top-dose-only effect; inactive means flat fitted curve, though single readings scatter.

Tests used:
Assay in all cases: qHTS profiling for inhibitors of Plasmodium falciparum proliferation (AID 504749); further: nearly all actives have a fitted effect of over 60% in size
Conditions in all cases: P. falciparum in erythrocytes, SYBR Green DNA, 72 h; series mostly up to 28.7 µM
P93_24 = test system: P93_24
Summary of the method: (§1)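 Quantitative HTS: compounds pinned into medium, infected erythrocytes added (0.3% parasitemia, 2.5% hematocrit), 72 h culture at 37 C under 5% CO2. Saponin/Triton lysis with SYBR Green I, overnight RT, then fluorescence read.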

P94_40 = test system: P94_40
Summary of the method: as §1

PAD = test system: PAD
Summary of the method: as §1

PC15 = test system: PC15
Summary of the method: as §1

PC26 = test system: PC26
Summary of the method: as §1

PC49 = test system: PC49
Summary of the method: as §1

SC27B = test system: SC27B
Summary of the method: as §1

TAB109 = test system: TAB109
Summary of the method: as §1

TAB113 = test system: TAB113
Summary of the method: as §1

TAB165 = test system: TAB165
Summary of the method: as §1

Measured: Potency
Potency means the concentration at half of the fitted maximal effect.

CCCCOCCOCCOCc1cc2c(cc1CCC)OCO2
inactive: P93_24 | P94_40 | PAD | PC15 | PC26 | PC49 | SC27B | TAB109 | TAB113 | TAB165

COc1ccc(CN(CCN(C)C)c2ccccn2)cc1
active: PC49 0.178 µM
inactive: P93_24 | P94_40 | PAD | PC15 | PC26 | TAB113 | TAB165

CN1CCN(CC(=O)N2c3ccccc3C(=O)Nc3cccnc32)CC1
inactive: P93_24 | P94_40 | PAD | PC15 | PC26 | PC49 | SC27B | TAB109 | TAB113 | TAB165

COCC(=O)O[C@]1(CCN(C)CCCc2nc3ccccc3[nH]2)CCc2cc(F)ccc2[C@@H]1C(C)C
active: P93_24 1.58 µM | P94_40 2.82 µM | PAD 3.55 µM | PC15 4.47 µM | PC26 3.38 µM | PC49 1.12 µM | SC27B 1.78 µM | TAB109 2.24 µM | TAB113 2 µM | TAB165 2 µM

CCN(CC)CCNC(=O)c1ccc(NC(C)=O)cc1
inactive: P93_24 | P94_40 | PAD | PC15 | PC26 | PC49 | SC27B | TAB109 | TAB113 | TAB165

C[N+](C)(C)CCOC(=O)CCC(=O)OCC[N+](C)(C)C
inactive: P93_24 | P94_40 | PAD | PC15 | PC26 | PC49 | SC27B | TAB109 | TAB113 | TAB165

NC(=O)c1cn(Cc2c(F)cccc2F)nn1
inactive: P93_24 | P94_40 | PAD | PC15 | PC26 | PC49 | SC27B | TAB109 | TAB113 | TAB165

O=C(O)CN(CCN(CC(=O)O)CC(=O)O)CCN(CC(=O)O)CC(=O)O
inactive: P93_24 | P94_40 | PAD | PC15 | PC26 | PC49 | SC27B | TAB109 | TAB113 | TAB165

Cc1ccc(Cl)c(Nc2ccccc2C(=O)O)c1Cl
inactive: P93_24 | P94_40 | PAD | PC15 | PC26 | PC49 | SC27B | TAB109 | TAB113 | TAB165

O=C(O)CP(=O)(O)O
inactive: P93_24 | P94_40 | PAD | PC15 | PC26 | PC49 | SC27B | TAB109 | TAB113 | TAB165

CN(C)C(=O)Oc1cccc([N+](C)(C)C)c1
inactive: P93_24 | P94_40 | PAD | PC15 | PC26 | PC49 | SC27B | TAB109 | TAB113 | TAB165

NC(=Nc1ccccc1)Nc1ccccc1
inactive: P93_24 | P94_40 | PAD | PC15 | PC49 | SC27B | TAB109 | TAB113 | TAB165

C[n+]1cc2c3c(ccc2c2ccc4cc5c(cc4c21)OCO5)OCO3
inactive: P93_24 | P94_40 | PAD | PC15 | PC49 | SC27B | TAB109 | TAB165

Nc1c2c(nc3ccccc13)CCCC2O (stereo unspecified)
inactive: P93_24 | P94_40 | PAD | PC15 | PC26 | PC49 | SC27B | TAB109 | TAB113 | TAB165

O=C1NCN(c2ccccc2)C12CCN(CCCC(c1ccc(F)cc1)c1ccc(F)cc1)CC2
active: P93_24 4.47 µM | P94_40 5.62 µM | PAD 5.01 µM | PC15 11.2 µM | SC27B 8.91 µM | TAB109 6.31 µM | TAB113 12.6 µM | TAB165 3.55 µM

CCOC(=O)C1=C(C)NC(C)=C(C(=O)OC)C1c1cccc(Cl)c1Cl (stereo unspecified)
inactive: P93_24 | P94_40 | PAD | PC15 | PC49 | TAB109 | TAB113

CN1CCN(C2=Nc3ccccc3Oc3ccc(Cl)cc32)CC1
inactive: P93_24 | P94_40 | PAD | PC15 | PC49 | SC27B | TAB109 | TAB113 | TAB165

COc1ccc([C@@H]2Sc3ccccc3N(CCN(C)C)C(=O)[C@@H]2OC(C)=O)cc1
inactive: P93_24 | P94_40 | PAD | PC15 | PC26 | PC49 | SC27B | TAB109 | TAB113 | TAB165

CC(=O)[C@]1(O)Cc2c(O)c3c(c(O)c2[C@@H](O[C@H]2C[C@H](N)[C@H](O)[C@H](C)O2)C1)C(=O)c1ccccc1C3=O
active: P93_24 4.47 µM | P94_40 3.16 µM | PAD 5.01 µM | PC15 8.91 µM | PC49 7.08 µM | SC27B 5.01 µM | TAB109 3.98 µM | TAB113 4.47 µM | TAB165 3.16 µM

Nc1nc(N)c2nc(-c3ccccc3)c(N)nc2n1
inactive: P93_24 | P94_40 | PAD | PC15 | PC26 | PC49 | SC27B | TAB109 | TAB113 | TAB165

CC1=C(C)C(=O)C(CCCCC#CCCCC#CCO)=C(C)C1=O
inactive: PC49
active: P93_24 5.01 µM | P94_40 8.91 µM | PAD 4.47 µM | PC15 8.91 µM | PC26 7.57 µM | SC27B 7.08 µM | TAB113 7.94 µM | TAB165 5.01 µM

C[C@]12CCC(=O)C=C1CC[C@@H]1[C@@H]2CC[C@@]2(C)[C@H]1CC[C@]2(O)C(=O)CO
inactive: P93_24 | P94_40 | PAD | PC15 | PC49 | SC27B | TAB109 | TAB113 | TAB165
